The list is not random: actives were taken first. Their share in the collection is about 6.2%.
Mot1-301 SUMO: blocks SUMOylation pathway, rescuing yeast Mot1-301 growth | S. cerevisiae Mot1-301 growth rescue, ATP luminescence, 38.5C; percent above DMSO median, 100 means doubled | growth rescue, % at 18.8 µM | hit rate 1% among 320,000;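 active means every valid replicate shows activation above 250% relative to neutral control wells; inactive means the rest, any valid replicate at or below 250%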;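 further: OY570 slx delta 5 strain wells were the positive control but not used for scaling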
NTR1 agonist: NTR1 (human) agonism; P30989; NTR1-U2OS beta-arrestin-GFP spot imaging, agonist mode; activation, % at 20 µM; hit rate 0.17% among 330,000; AID 493036;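 active means activation at or above 40% of the spot to cytoplasm intensity ratio, with at least 20 cells analyzed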;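 further: 0% = DMSO without peptide and 100% = 100 nM NTR1 peptide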
Cardio protect: myocardial damage modulation in H9c2 cells; hit rate 0.63% among 360,000; protection from H2O2 cell death, % at 20 µM; H9c2 cardiomyocytes, H2O2 injury protection, ATPLite, 2 h;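 active means compounds giving at least 50% protection of heart cells from peroxide-induced death in the single-dose screen, raw or plate-pattern-corrected value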;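 further: 0% = DMSO wells with peroxide and 100% = DMSO wells without peroxide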
GRIN3A LBD mod: modulates the human NR3A ligand-binding domain. Tm shift relative to glycine control, % at 25 µM. hit rate 2.5% among 340,000. NR3A LBD differential scanning fluorimetry, Tm shift; 0% = protein alone, 100% = glycine-bound protein;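 active means melting temperature shift of at least 10% of the positive control shift, at one fixed dose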
AI-2 QS mod: modulates the Vibrio harveyi AI-2 quorum sensing system; AID 2094; Vibrio harveyi JMH597 AI-2 luminescence/OD600 ratio, 9 h; active compounds read low; strain lacks LuxN and CqsS sensors; 0 = neutral-control median; activity change, % at 7.5 µM; hit rate 0.4% among 300,000; in the data active means activity change below about -75%, passing the limit was not always enough;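 further: luminescence divided by OD600 gain over 9 h not by final OD600 alone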
AHR activator: activates the human aryl hydrocarbon receptor | P35869 | AHR-responsive luciferase reporter cells, luminescence | activation, % at 5 µM | hit rate 2.5% among 320,000; in the data active means activation above about 47%;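 further: 0% = vehicle wells and 100% = reference agonist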
Target sequence (P35869 whole entry, looked up): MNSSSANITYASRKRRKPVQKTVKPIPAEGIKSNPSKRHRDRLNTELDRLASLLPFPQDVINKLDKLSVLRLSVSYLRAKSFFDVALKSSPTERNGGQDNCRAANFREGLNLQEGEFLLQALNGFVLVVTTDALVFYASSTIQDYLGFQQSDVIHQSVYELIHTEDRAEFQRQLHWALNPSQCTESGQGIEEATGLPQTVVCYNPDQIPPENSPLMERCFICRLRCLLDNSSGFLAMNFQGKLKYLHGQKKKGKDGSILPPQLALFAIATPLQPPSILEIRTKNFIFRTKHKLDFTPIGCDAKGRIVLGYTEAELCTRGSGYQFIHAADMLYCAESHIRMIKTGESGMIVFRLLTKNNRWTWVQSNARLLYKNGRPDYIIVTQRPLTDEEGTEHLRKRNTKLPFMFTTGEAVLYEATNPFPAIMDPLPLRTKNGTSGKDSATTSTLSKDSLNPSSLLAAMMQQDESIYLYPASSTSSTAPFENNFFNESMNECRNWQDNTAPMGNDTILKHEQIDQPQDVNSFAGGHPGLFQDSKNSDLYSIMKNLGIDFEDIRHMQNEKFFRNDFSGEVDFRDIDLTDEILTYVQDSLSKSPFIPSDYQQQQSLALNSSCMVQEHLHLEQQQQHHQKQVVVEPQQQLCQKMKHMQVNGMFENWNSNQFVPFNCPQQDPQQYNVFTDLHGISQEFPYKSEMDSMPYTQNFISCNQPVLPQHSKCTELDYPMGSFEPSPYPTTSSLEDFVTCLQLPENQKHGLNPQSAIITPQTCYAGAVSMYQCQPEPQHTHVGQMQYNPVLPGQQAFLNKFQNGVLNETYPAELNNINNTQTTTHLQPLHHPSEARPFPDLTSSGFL
* hit, by the source's call; x = no result given.

SMILES | Mot1-301 SUMO | NTR1 agonist | Cardio protect | GRIN3A LBD mod | AI-2 QS mod | AHR activator
Oc1ccc2ccccc2c1/C=N/Nc1ccccc1 | 45.1 | 2.1 | 0.9 | -12.5 | 0.7 | 54.2*
CNc1cccc(-c2cc(OC)ccc2OC)n1 | x | x | -4.5 | x | x | x
Cn1c(=O)n(CCOc2ccc(Cl)cc2Cl)c2ccccc21 | -3.3 | 2.8 | -11.7 | 7.7 | -2.9 | 1.7
CC1(C)CC(=O)C=C(c2ccc3c(c2)OCO3)C1 | 11.1 | -0.2 | 2.2 | -1.4 | 16.8 | 59.4*
NC(=O)c1ccccc1NC(=O)Nc1ccc(F)c(Cl)c1 | 255.7 | 1.7 | -8.3 | 32.8* | 17.1 | 1.1
Cc1ccc(NC(=O)CCS(=O)(=O)c2cccc3nonc23)cc1 | -30.2 | 0.2 | 1.3 | 0.5 | 8.0 | 11.1
O=C(NCc1ccco1)c1cc2nc(-c3ccc4c(c3)OCO4)cc(C(F)(F)F)n2n1 | -16.2 | 4.7 | 7.5 | -0.6 | -24.5 | 63.1*
O=C(Nc1c(-c2ccc3c(c2)OCO3)[nH][nH]c1=O)c1cccc(C(F)(F)F)c1 | x | x | 0.3 | x | x | x
O=C1c2ccccc2C(=O)N1CCc1ccccc1 | 42.2 | 0.8 | 4.6 | -0.5 | 18.9 | 60.3*
Cc1ccc(CNC(=O)C2c3ccccc3C(=O)N3CCc4ccccc4C23)o1 (stereo not drawn) | 6.3 | 1.0 | 38.0 | 2.3 | 9.8 | 115.0*
COc1ccc(NC(=O)CSc2nc(N)c(C(=O)Nc3ccc(N(C)C)cc3)s2)cc1 | -10.8 | -0.1 | -17.6 | 7.5 | 19.1 | 49.7*
COc1ccccc1NC(=O)c1cc2ccc(O)cc2o/c1=N\O | -13.5 | 4.4 | 6.1 | 35.6* | 25.5 | -1.4
COc1ccc2nc(NC(=O)c3ccc(NS(=O)(=O)c4cccs4)cc3)sc2c1 | -15.6 | 2.2 | -10.8 | 25.4* | 23.1 | 5.9
CC(=O)Nc1ccc(CN(C)c2c(C)nc3ccc(C(=O)N4CCN(C(=O)c5ccco5)CC4)cn23)cc1 | x | x | 0.2 | x | x | x
C=CCNc1ncnc2c1[nH]c1ccc(C)cc12 | 16.7 | -0.4 | -24.9 | -8.2 | 2.6 | 104.6*
CCC1(CC)NC(=O)N(CC(=O)OCC(=O)Nc2ccccc2OC(F)F)C1=O | -7.9 | -0.9 | 2.7 | 1.7 | x | -1.3
CCN(CC(=O)Nc1c(F)cccc1F)C(=O)Cc1n[nH]c(=O)c2ccccc12 | -5.0 | -0.7 | 59.8* | 1.3 | 13.7 | 0.3
CC(C)C(=O)Nc1nc(-c2ccccc2)ns1 | -19.4 | 0.7 | -5.4 | -37.9 | 16.4 | 41.6
O=C(OC1CCOC1=O)C1CCN(S(=O)(=O)c2c(Cl)cccc2Cl)CC1 (stereo not drawn) | 124.0 | 21.5 | -11.5 | 0.8 | 34.8 | -1.3
Cc1cc(NC(=O)c2cc3cccc([N+](=O)[O-])c3[nH]2)ccc1F | -10.0 | 10.5 | -22.2 | 28.8* | 27.8 | 64.8*
CCc1nc2ccccc2c(C(=O)OCC(=O)NCc2ccc3c(c2)OCO3)c1C | -8.0 | 4.9 | -0.3 | -2.7 | 20.6 | 11.9
CCC(Oc1ccc(Br)cc1Cl)C(=O)Nc1nnc(C2CC2)s1 (stereo not drawn) | -8.4 | 5.1 | 0.2 | -5.0 | 7.3 | -0.9
CCn1c(SCC(=O)Nc2nc3ccccc3s2)nnc1-c1ccc(OC)cc1 | 343.4* | -0.4 | -4.6 | 1.0 | 13.4 | 17.1
Cc1cccc(NC(=O)c2cc(NC(=O)c3ccccc3)ccc2N2CCCCC2)c1 | -4.7 | 7.0 | -5.9 | -4.9 | 10.9 | 0.4
Cc1cccc(C)c1NC(=O)CN(C)C(=O)c1ccc(NS(=O)(=O)c2ccc3[nH]c(=O)[nH]c3c2)cc1 | 5.4 | 1.0 | -0.1 | 12.8* | 58.9 | -1.2
SMILES | Mot1-301 SUMO | NTR1 agonist | Cardio protect | GRIN3A LBD mod | AI-2 QS mod | AHR activator
O=C1c2ccccc2C(=O)N1CCCCCCc1ccccc1 | 6.9 | 2.8 | -10.2 | -2.7 | x | -0.3
Cc1nc(NC(=O)C2CC2)sc1C(=O)Nc1ccccc1 | 0.3 | -0.8 | 7.4 | 0.7 | 9.4 | 8.2
CC1(C)N([O-])C(c2ccccc2)=C[N+](=O)C1(C)C | 119.3 | -2.7 | 1.4 | 681.0* | -0.6 | -0.6
CCn1nc(C)c(CN2CCC(Oc3ccc(C(=O)N4CCCC4)cc3)CC2)c1C | 27.7 | 2.4 | -2.7 | -1.4 | 15.3 | 1.8
CC(=O)Nc1ccc(C(=O)NCCc2ccccc2)cc1 | -4.8 | 0.0 | 5.3 | 15.8* | -24.2 | 11.9
C/C(=N/NC(=O)c1ccc(Cl)s1)c1ccc(NC(=O)COc2ccc(Cl)cc2)cc1 | 158.7 | 0.0 | 1.4 | -3.3 | 34.8 | 55.0*
Cc1nn(CC(=O)Nc2sc3c(c2C#N)CCC(C(C)(C)C)C3)c(C)c1[N+](=O)[O-] (stereo not drawn) | 263.4 | 7.1 | -24.6 | 14.3* | 17.1 | -3.7
